Test results published in PubChem BioAssay (Tox21).
Values without a mark were called inactive. A call without a number means that no potency is given here. Calls of active or inactive are those of the source. Calls come from the whole dose curve; as a rule, active = well fitted curve in the direction sought with a large enough effect in the repeat runs; inconclusive = weak or mixed curves; inactive = flat fitted curve, though single readings scatter.

experiment: qHTS assay to test for compound auto fluorescence at 460 nm (blue) in HEK293 cell free culture (AID 720681); details: cell-free medium, autofluorescence 405/460 nm (blue); series mostly up to 91.3 µM; fluorescence, % of fluorescent control: at the top concentration
Excerpt: U.S. Tox21 Program National Center for Advancing Translational Sciences [NCATS] NIH Chemical Genomics Center [NCGC] U.S. Environmental Protection Agency [EPA] National Institutes of Environmental Health Sciences [NIEHS] National Toxicology Program [NTP] U.S. Food and Drug Administration [FDA] Tox21 Assay Overview: Compound auto fluorescence often interferes with screening of the compound library against various biological targets and signaling pathways. Some of these compounds may have fluorophoric properties. Such properties may interfere with the assay outputs resulting in false positives and/or negatives. To decrease such complications and ensure the compound activities are relevant in terms of biological response, the Tox21 10K compound library was screened for auto fluorescence. From the fluorophores used as reporter signals in our screening assays, the auto fluorescence equivalencies of compounds against three fluorophores have been evaluated: Triamterene, Fluorescein and Rose Bengal sodium for blue, green and red fluorescence, respectively. The fluorescence intensities were measured using Excitation/Emission wavelengths at 405/460nm, 485/535nm and 540/590nm for blue, green and red labels, respectively. This assay includes the blue fluorescence data.
Tox21 Assay Protocol Summary: 5 uL of culture medium (DMEM containing 10% FBS) per well was dispensed into black wall/clear bottom 1536-well plates using a Multidrop Combi Dispenser (ThermoFisher Scientific, Waltham, MA). After 23 nL compound or DMSO vehicle was transferred into assay plate by a pintool work station (Kalypsys, San Diego, CA), fluorescence intensities in the assay plates were measured by an Envision (PerkinElmer, Shelton, CT) plate reader using three labels for measuring blue, green and red fluorescence at […] 460, 535 and 590nm respectively.

Row | SMILES | Potency | fluorescence, % of fluorescent control
1 | CC(C)[C@@H]1CC[C@@H](C)CC1=O | inactive | 
2 | CC(C)(C)c1cccc(C(C)(C)C)c1O | inactive | 
3 | CC/C=C\C/C=C\C/C=C\CCCCCCCC(=O)O | inactive | 
4 | Nc1ccc(O)c(N)c1 | inactive | 
5 | CC(=O)Oc1ccc(C(c2ccc(OC(C)=O)cc2)c2ccccn2)cc1 | inactive | 
6 | CCCCCCCCCCCCO | inactive | 
7 | Cc1ccc(C(C)(C)C)cc1 | inactive | 
8 | CC[C@]12CCCN3CCc4c(n(c5ccccc45)[C@@](O)(C(=O)OC)C1)[C@@H]32 | inactive | 
9 | O=S1(=O)CCCO1 | inactive | 
10 | CCCCCCCCCCC(CO)CCCCCCCC (stereo not given) | inactive | 
11 | O=C(O)COCCN1CCN(C(c2ccccc2)c2ccc(Cl)cc2)CC1 (stereo not given) | inactive | 
12 | FC(F)(F)C(Cl)Br (stereo not given) | inactive | 
13 | CC(=O)Nc1ccc2c(c1)Cc1cc(NC(C)=O)ccc1-2 | inactive | 
14 | CCC(Cc1c(I)cc(I)c(N)c1I)C(=O)O (stereo not given) | inactive | 
15 | O=C1CCc2ccccc2O1 | inactive | 
16 | CC(=O)[C@@]1(O)CC[C@H]2[C@@H]3C[C@H](C)C4=CC(=O)C=C[C@]4(C)[C@@]3(F)[C@@H](O)C[C@@]21C | inactive | 
17 | C/C=C/C(=O)N(CC)c1ccccc1C | inactive | 
18 | O=C(O)CCCCCCCCCCCC(=O)O | inactive | 
19 | CCCN1C=CN(C)C1 | inactive | 
20 | O=C(O)c1ccc(O)cc1 | inactive | 

Row | SMILES | Potency | fluorescence, % of fluorescent control
21 | Oc1ccc(C(c2ccc(O)cc2)C(Cl)(Cl)Cl)cc1 | inactive | 
22 | COc1ccc(-c2coc3cc(O)cc(O)c3c2=O)cc1 | inactive | 
23 | CC1(C)C(C=C(Cl)Cl)C1C(=O)OCc1cccc(Oc2ccccc2)c1 (stereo not given) | inactive | 
24 | CCCCCCCCCCCCCO | inactive | 
25 | CC1=CC(C)(C)Nc2ccccc21 | inactive | 
26 | Nc1ccc2c(O)cc(S(=O)(=O)O)cc2c1 |  | 8.28%
27 | Cc1ccc(S(=O)(=O)NCl)cc1 | inactive | 
28 | CCC/C=C/C=O | inactive | 
29 | C1COCCN1 | inactive | 
30 | Cc1ccc2c(c1)C(=O)OC2=O | inactive | 
31 | C=C[Si](OCCOC)(OCCOC)OCCOC | inactive | 
32 | O=C(O)CCCC(=O)O | inactive | 
33 | CC(C)=CCO | inactive | 
34 | C[C@]12CC[C@@H]3c4ccc(O)cc4CC[C@H]3[C@@H]1CC[C@@H]2O | inactive | 
35 | O=Cc1ccccc1C=O | inactive | 
36 | NCCS(=O)(=O)O | inactive | 
37 | Cc1ccc(C)c(O)c1 | inactive | 
38 | c1ccc2ncccc2c1 | inactive | 
39 | O=[Se](O)O | inactive | 
40 | C=CN1CCCC1=O | inactive | 
